Experimental data from publication PMC7819943, “Rice protein-binding microarrays: a tool to detect cis-acting elements near promoter regions in rice”.
Over roughly 39,000 sequences, “fluorescence intensity (a.u.)” has its median near 4,300; the highest 2% begin near 39,000. This excerpt belongs to a sample that is enriched for the highest values.

What follows are sequences tested against T1, OsSMF1 (Oryza sativa, UniProt Q6ZLB0 1-436) (assay: protein-binding microarray (RPBM); PBS, 2% BSA, 51.3 ng/ul salmon testes DNA, 50 uM zinc acetate, 200 nM TF, 25 C, 1 h; high values mean tight binding). Conditions: protein: recombinant; tags: N-terminal polyhistidine and DsRed monomer fusion (pET32a); chain copies: 2; label: CyDye5-dUTP incorporated in the synthesized complementary strand; 3' TTTTT single-stranded linker to array surface; dsDNA, one strand shown.
T1 sequence: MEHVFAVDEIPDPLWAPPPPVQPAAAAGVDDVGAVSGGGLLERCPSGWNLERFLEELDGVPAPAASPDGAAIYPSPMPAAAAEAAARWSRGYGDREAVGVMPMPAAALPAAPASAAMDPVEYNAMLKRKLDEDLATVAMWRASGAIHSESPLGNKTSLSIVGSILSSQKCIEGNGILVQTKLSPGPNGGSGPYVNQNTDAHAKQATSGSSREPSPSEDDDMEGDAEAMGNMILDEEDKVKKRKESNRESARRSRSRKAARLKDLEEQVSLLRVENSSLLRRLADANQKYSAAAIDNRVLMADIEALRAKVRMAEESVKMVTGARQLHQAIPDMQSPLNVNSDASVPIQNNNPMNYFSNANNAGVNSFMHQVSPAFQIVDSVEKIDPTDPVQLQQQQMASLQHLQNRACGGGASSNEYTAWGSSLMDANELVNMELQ
Procedure, shortened: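 Binding signal is reported as fluorescence intensity per feature (arbitrary units) from an Axon 4000B scanner. Incubation used 200 nM of each Ni–NTA-purified, N-terminally polyhistidine- and DsRed-fused transcription factor from E. coli BL21-CodonPlus on a double-stranded custom Agilent array for 1 h at 25 °C, with 50 µM zinc acetate in the buffer, followed by washing.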

Sequence | binding signal
TCCAATCCTGCGTGGAGTAATTTATTTCAAGCGCAACAGGCGGAGTCACCTAGTGCAG | 3630 fluorescence intensity (a.u.)
ACATGTGGGTCCTGTTGACATGTAGGTGCCACCTTGGCATCGGAGTCACCTAGTGCAG | 4440 fluorescence intensity (a.u.)
GTTGACATATGGATCCTGGTGTTATCGACTCAATGTAGAGCGGAGTCACCTAGTGCAG | 5150 fluorescence intensity (a.u.)
TCCCCTCGCGGCGAACGCGCGCGCGCAACGAGAAGCCAAGCGGAGTCACCTAGTGCAG | 3200 fluorescence intensity (a.u.)
GTTGCCTTCGTGTCCAGTGGATAGATAAGGATAGGATTTTCGGAGTCACCTAGTGCAG | 65500 fluorescence intensity (a.u.)
ACAAAATTTATTTCCAGGTGGCGTCTCCTCATTGGCCAGCCGGAGTCACCTAGTGCAG | 4370 fluorescence intensity (a.u.)
CCAGTACATTTTGTACTACTACTTCGAACGGGCATGGTCGCGGAGTCACCTAGTGCAG | 29700 fluorescence intensity (a.u.)
TCCCCTTCACCGCAACTTCGGCGAAGTCAAGAAGGAGTAGCGGAGTCACCTAGTGCAG | 43800 fluorescence intensity (a.u.)
TAGTTGTGACACGTAGAAGTTGAATTTTAACTTTTATGTTCGGAGTCACCTAGTGCAG | 4370 fluorescence intensity (a.u.)
ACCAGTGCGCCACTGCCAGCGCAGCACCCGCCCGGTTTAACGGAGTCACCTAGTGCAG | 3240 fluorescence intensity (a.u.)
ATGGGGAATCTGGCACCTTTGGCTACTGGTGATTCAGTGTCGGAGTCACCTAGTGCAG | 3510 fluorescence intensity (a.u.)
CTGGAGCGGGCGGCCACGGTCACGCCACGTCAGCTTCCATCGGAGTCACCTAGTGCAG | 42100 fluorescence intensity (a.u.)
CGACAGCGGAACGTGAGCTCTGGGGCGACGACGGCGGCAACGGAGTCACCTAGTGCAG | 46800 fluorescence intensity (a.u.)
GGATTTAACACTAGAGACCCTAATTTTGCTGCTCAGGCGACGGAGTCACCTAGTGCAG | 28500 fluorescence intensity (a.u.)
ACCACTGTTTGTGGAGTGTGTGCACACACCACCTCCGATGCGGAGTCACCTAGTGCAG | 3810 fluorescence intensity (a.u.)
CTAAAACCACATATAAGGAGTGTCCTGTAGCAAAATTTCCCGGAGTCACCTAGTGCAG | 4200 fluorescence intensity (a.u.)
TCCAAATAGCACGTACGCATGCATGCGTCCATGCCATCTCCGGAGTCACCTAGTGCAG | 3270 fluorescence intensity (a.u.)
GGCCCCACATGTCATCTCCTCCCTTTCTTCTTCCTCCCCTCGGAGTCACCTAGTGCAG | 4040 fluorescence intensity (a.u.)
GCTAGCTATTGTTGATTTGTCGTGTTGTAATATATACACTCGGAGTCACCTAGTGCAG | 4680 fluorescence intensity (a.u.)
GCTGGGTTTTCGAGGAGGCCTGACTGGATCATACTCGACTCGGAGTCACCTAGTGCAG | 3250 fluorescence intensity (a.u.)
CTTCAGTCCTCGGCCCATTCTCCCTTCCTTTCAGCTGGCTCGGAGTCACCTAGTGCAG | 45600 fluorescence intensity (a.u.)
CGAGGTGAGGCGGAGGGGAGGCAGAGGGGTAGAGGAGGGTCGGAGTCACCTAGTGCAG | 5260 fluorescence intensity (a.u.)

Sequence | binding signal
CTACACACGAGACGTGCAAACCTGCAGATTTTGTTACTTGCGGAGTCACCTAGTGCAG | 4830 fluorescence intensity (a.u.)
GCGTGGGGCGCCGGTGGCGGAGGGTGGGGACGACAACCAGCGGAGTCACCTAGTGCAG | 65500 fluorescence intensity (a.u.)
AAACTGAAGGGTATTTTCACAAAATTTCCTTTTCTTTCTCCGGAGTCACCTAGTGCAG | 6620 fluorescence intensity (a.u.)
CAGGATGCCACGTCAGCGCCCTCTATCTCTTTCCCCTCCTCGGAGTCACCTAGTGCAG | 51300 fluorescence intensity (a.u.)
TCTCTCTCACTCTTCTCTTGCAGGCCTGCGTGGCATACTACGGAGTCACCTAGTGCAG | 7430 fluorescence intensity (a.u.)
TTAATACAAATCCGTTGCATCACACGAGTCATATGCTAGTCGGAGTCACCTAGTGCAG | 5010 fluorescence intensity (a.u.)
CTCCTCTCCTCTCTTCTCCACATCCACAAGAAATTTCGTACGGAGTCACCTAGTGCAG | 3630 fluorescence intensity (a.u.)
TCCTTCCATACTGTATAAATACTTTGAAATTCTAATATAGCGGAGTCACCTAGTGCAG | 44200 fluorescence intensity (a.u.)
ATTCGTTATACTAGGTGACATCTCATCTAATATTTGTTTACGGAGTCACCTAGTGCAG | 4270 fluorescence intensity (a.u.)
GGCCAGTTCTCTTCCACGTGGAGGCGGCCTCTCACAGCCGCGGAGTCACCTAGTGCAG | 10300 fluorescence intensity (a.u.)
CCACGCTAAAATTGGAAGTTTGACTAAAATTAGAAGTTTACGGAGTCACCTAGTGCAG | 60200 fluorescence intensity (a.u.)
CACGAGTGCCTCTCCGTCATGCTCCACGACAGCTGCAGCCCGGAGTCACCTAGTGCAG | 4760 fluorescence intensity (a.u.)
GGTAATGGGAGAGGCTGATGTGGCGTGAAATCTCTTGCGTCGGAGTCACCTAGTGCAG | 16800 fluorescence intensity (a.u.)
GGAACATGTATGCACCGAACCTGGTGCATGTCCACGTTCACGGAGTCACCTAGTGCAG | 3740 fluorescence intensity (a.u.)
GCATGTAGCTATGCAGCCATCCACGTCACTCCTTGCGTACCGGAGTCACCTAGTGCAG | 31800 fluorescence intensity (a.u.)
GCGCAAGTTCTCCACAAGCCACCTCGATCGATCTCCATTGCGGAGTCACCTAGTGCAG | 3420 fluorescence intensity (a.u.)
CACCATTTTGGGCCGACACATCAAGCAGGCCAACGCGCAGCGGAGTCACCTAGTGCAG | 3300 fluorescence intensity (a.u.)
TAAATCGATCCTACGTCACATGACAGACTGGACCCTTGTCCGGAGTCACCTAGTGCAG | 10900 fluorescence intensity (a.u.)
AGAGCTGAGCCTTATGTGTGGTCTGTCTGTGCCTAGTCGACGGAGTCACCTAGTGCAG | 48400 fluorescence intensity (a.u.)
GTCCCCGGCCTCGGCGCGCGGCGAGCACCGTGCCGCCCCACGGAGTCACCTAGTGCAG | 24000 fluorescence intensity (a.u.)
CCCCTCCCCATCGTCAGCATCTTTCTTTCTCTTCCCATCCCGGAGTCACCTAGTGCAG | 6610 fluorescence intensity (a.u.)
CCCATTGCTGTCTCTACCATGTGTCATCTTCCAATAAGCACGGAGTCACCTAGTGCAG | 4950 fluorescence intensity (a.u.)
